# Test results from ChEMBL document CHEMBL3988442, “University of Dundee, Small-Polar-MMV Screening Library” (2021).
# Key:
# [1] = target: T1, Aspartate--tRNA(Asp/Asn) ligase (Mycobacterium tuberculosis (strain ATCC 25618 / H37Rv)) (UniProt P9WFW3); experiment: Assay for Asp RNA synthetase-1 from Mycobacterium tuberculosis; assay type: functional; parameters: scale not given: direction of the effect not stated beside the values; conditions: 30 µM; also: in the data most compounds retested in dose-response had high values
# T1 sequence (whole entry): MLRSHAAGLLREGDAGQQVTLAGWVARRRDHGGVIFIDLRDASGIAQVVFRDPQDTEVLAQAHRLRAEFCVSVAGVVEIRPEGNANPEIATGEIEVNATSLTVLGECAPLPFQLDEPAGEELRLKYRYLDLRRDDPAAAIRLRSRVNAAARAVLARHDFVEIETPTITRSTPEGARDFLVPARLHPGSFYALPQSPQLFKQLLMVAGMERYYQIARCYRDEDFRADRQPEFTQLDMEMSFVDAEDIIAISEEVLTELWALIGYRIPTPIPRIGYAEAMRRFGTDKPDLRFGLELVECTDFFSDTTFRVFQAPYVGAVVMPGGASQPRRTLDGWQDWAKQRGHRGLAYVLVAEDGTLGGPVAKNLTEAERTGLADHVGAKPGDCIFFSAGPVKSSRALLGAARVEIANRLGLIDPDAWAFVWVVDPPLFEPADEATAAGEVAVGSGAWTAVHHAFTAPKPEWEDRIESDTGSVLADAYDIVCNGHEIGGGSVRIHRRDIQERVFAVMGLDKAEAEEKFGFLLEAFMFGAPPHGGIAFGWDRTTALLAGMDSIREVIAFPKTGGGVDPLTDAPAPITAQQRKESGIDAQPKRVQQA
# [2] = target: Shiga toxin 2 (Escherichia coli O157:H7) (UniProt P09385+P09386); experiment: E. coli 0.157:H7 Shiga Toxin SOP - stx2 screening assay; assay type: functional; parameters: scale not given: direction of the effect not stated beside the values; conditions: 30 µM
Compound,Percent Effect [1],Percent Effect [2]
COc1ccc(CN(C)Cc2nc3c(cnn3C)c(=O)[nH]2)cc1OC,-3.27%,-8.89%
COc1ccc(OC)c(C(O)CN2CC(n3cccn3)C2)c1 (configuration not stated),-0.9%,21.2%
CC(=O)Nc1ccc(S(=O)(=O)NC(=O)CCC2CCCO2)cc1 (configuration not stated),2.52%,-2.77%
COCC1CC2(CCN(C(=O)c3cccc(C)c3)CC2)CO1 (configuration not stated),-0.131%,-2.68%
COc1cc(CNc2cnn(C)c2)cc2c1OCCO2,-1.79%,7.95%
Cc1cccc(CS(=O)(=O)CC(=O)NCCCOC(C)C)c1,-3.37%,-44.7%
CCO[C@H]1CO[C@@]2(CCCN(S(=O)(=O)c3ccccc3)C2)C1,4.62%,-21.7%
COc1nn(C)cc1C(=O)N1CCC(c2nnc(C3CC3)o2)CC1,-1.47%,-8.92%
COc1ccc(OCc2cc(C(=O)N3CCN[C@H](C)C3)n[nH]2)c(Cl)c1,-1.22%,-61%
CCn1c(=O)nc2n1C(=O)N(c1cccc(Cl)c1)C2,0.929%,-43.9%
O=C(c1ccc2c(c1)OCO2)N1CCC[C@]2(C[C@H](OCC3CC3)CO2)C1,1.07%,5.01%
COc1c(C2CCCN2C(=O)c2csc(C(C)C)n2)c(C)nn1C (configuration not stated),5.31%,4.42%
Cc1nc(CN(C)C2CCN(Cc3ccc4c(c3)OCCO4)C2)no1 (configuration not stated),-4.04%,5.87%
CC(C)(C)c1n[nH]c(C2CN(C(=O)c3cc(C4CC4)on3)CCO2)n1 (configuration not stated),-2.16%,-1.24%
Cc1[nH]c(=O)[nH]c(=O)c1CN1CCCC(CCc2c(F)cccc2F)C1 (configuration not stated),0.725%,0.432%
Cc1nccn1CC1CCCN1S(=O)(=O)Cc1ccon1 (configuration not stated),-2.34%,-23.9%
Cc1cc(C(=O)NCCn2nc3ccccn3c2=O)[nH]n1,-1.59%,-43.7%
CCN1C[C@H]2CCN(C(C)=O)CC[C@H]2S1(=O)=O,-0.319%,-50.9%
Clc1ccccc1C1(c2ccnc(-c3ccncc3)n2)CCNCC1,0.832%,-43.2%
CC(C)c1nn(C)c(N(C)C)c1CNCCC(=O)N(C)C,-4.3%,10.1%
Cc1nnc(N2CCOC(Cn3cccn3)C2)c(C#N)c1C (configuration not stated),3.88%,19.5%
Cc1ccc(CNS(=O)(=O)CC2=NC(=O)n3cccc3C2=O)cc1,3.72%,4.1%
Cc1ccc(CN(C)C(=O)CN2CCOC(Cn3cncn3)C2)o1 (configuration not stated),2.6%,-9.96%
CCn1nc(C)cc1C(=O)Nc1cc(F)ccc1OCC1CCCO1 (configuration not stated),-3.81%,34.1%
CC(C)N(Cc1cccc(F)c1)Cc1nc2c(cnn2C)c(=O)[nH]1,-5.3%,-0.112%
CCOC(=O)CCNC(=O)N1CCN(c2nc3ccccc3n2C)CC1,-4.71%,-68.4%

Compound,Percent Effect [1],Percent Effect [2]
CC(C)c1nc(C2CCCN2CCCc2nc3ccccc3o2)no1 (configuration not stated),-3.53%,17.3%
Cc1cnn(CC2CN(CC(=O)Nc3sccc3C#N)CCO2)c1 (configuration not stated),-2.83%,27.5%
CN(C)c1ncc(CN2CCC(c3nnsc3S(C)(=O)=O)CC2)cn1,-3.26%,1.96%
O=C(c1ccoc1)N1CC[C@@H]2O[C@H](COCc3ccccn3)CC[C@@H]21,1.36%,-5.78%
CCn1nc(C)c2nc(C(C)C)nc(N3CCCCC3)c21,8.83%,-36.2%
CC(C)COC(C)C(=O)NCc1cc(F)cc(F)c1 (configuration not stated),-4.79%,27.6%
CCO[C@@H]1CO[C@@]2(CCCN(C(=O)c3ccc(OC)c(F)c3)C2)C1,2.11%,-23.8%
Cc1nnc2n1CCN(C(=O)c1cc(Cl)c[nH]1)C2,-0.345%,2.46%
CCC1=N[C@@]2(CC[C@@H]3CN(CC(=O)N(C)C)C[C@@H]32)C(=O)N1CC1CC1,-4.18%,-27.3%
Cn1cnnc1C1CCCN(C(=O)c2cnc3ccccc3n2)C1 (configuration not stated),-1.76%,36.5%
CCCC1CCCN(Cc2csc(-c3cnn(C)c3)n2)CC1 (configuration not stated),-1.75%,20.9%
Cc1ccc(NC2CCN(C(=O)Cn3nc(C)cc3C)CC2)nn1,-3.3%,28.3%
O=C(CSc1ccc2c(c1)OCCO2)NS(=O)(=O)C1CCCCC1,1.67%,-14%
Cc1cccc(-c2noc(CN3CCc4nn(C)c(=O)cc4C3)n2)c1,47.9%,-21.4%
O=C(N[C@@H]1CN(Cc2ccsc2)[C@@H]2CCCO[C@@H]21)C1CC1,-0.611%,-18.9%
O=C(c1ccc(C2CCCO2)s1)N1Cc2ccccc2C1 (configuration not stated),0.948%,-61.8%
COCC(=O)N1CCC(c2cccc(Cc3ccc(F)cc3)n2)CC1,1.18%,-10.6%
O=c1c2cnc(N3CCCCC3)nc2ccn1-c1ccccc1,-0.697%,-17.9%
O=C(NCCOc1ncc(Cl)cc1Cl)c1ccncc1F,-3.03%,1.2%
Cn1c(CN2CCOC(c3nc(C(C)(C)C)n[nH]3)C2)nnc1C1CC1 (configuration not stated),-5.04%,-21.1%
O=C(NCC1CC1)C1CN(C(=O)c2cccc(Cl)c2)CC12CCOCC2 (configuration not stated),11.9%,-14.2%
CCNC(=O)[C@@H]1C[C@@H](NC(=O)Cc2ccncc2)CN1Cc1ccsc1,-3.17%,-0.12%
CC(C)c1nnc2n1CCN(C(=O)c1ccnc(N(C)C)c1)C2,-5.48%,-7.07%
CCc1nccn1C1CCCN(C(=O)c2cn3c(C)cccc3n2)C1 (configuration not stated),-4.04%,4.17%
CCN(CC1CCOC1)C(=O)c1cccnc1N1CCOCC1 (configuration not stated),-1.66%,25.6%
O=C(Cc1ccc(F)cc1)NCCNCC1CNc2ccnn2C1 (configuration not stated),-2.44%,-33.6%

Compound,Percent Effect [1],Percent Effect [2]
Fc1ccc(-c2nnc(CN3CCCC3Cn3cncn3)o2)cc1 (configuration not stated),-1.49%,-12.6%
Cc1ccc(CNC2CCCc3c2cnn3C)s1 (configuration not stated),-2.88%,1.56%
CC(C)Oc1ncc(C(=O)N2CCC(NC(=O)C3CC3)CC2)cc1Cl,-4.56%,-46.9%
Cc1nc(C)n(C2CCCN(C(=O)c3cnc[nH]3)C2)n1 (configuration not stated),-5.96%,9.84%
c1ccc(-c2noc(CN3CCOC(Cn4cccn4)C3)n2)nc1 (configuration not stated),-2.01%,11.3%
CNC(=O)C1CCC(NC(=O)N(C)Cc2c(C)noc2C)CC1 (configuration not stated),-3.01%,14.3%
Cc1noc([C@H]2CC[C@@H]3[C@@H](CCN3S(C)(=O)=O)O2)n1,2.38%,-3.33%
COc1cccc(CN(C)Cc2cccc(C#N)c2)c1OC,-1.23%,14.1%
Cc1ccc(C(=O)N2CCSCC2)cc1NC(=O)Cn1cncn1,-1%,-22.8%
c1ccc(-n2ncc(CN3CCCC3Cn3cccn3)n2)cc1 (configuration not stated),-5.28%,2.57%
CCN(CC)CCNC(=O)c1ccn(COc2cc(C)cc(C)c2)n1,-3.4%,-48.5%
CC(C)Nc1ccc2nc(C3CCN(C(C)C)CC3)nn2c1,-0.549%,-8.89%
Cc1cc(N(C)Cc2cc(C)on2)n2nc(C)c(C)c2n1,1.81%,-20%
Cc1nc(C)n(CC2CCCN2Cc2cscn2)n1 (configuration not stated),-5.82%,24.1%
Cc1ccc(N2CC3(CCN(c4nccs4)C3)C2)nn1,-3.76%,-64.2%
C1CC(CN2CCOCC3(CCN(C4CCOCC4)C3)C2)CCO1 (configuration not stated),3.19%,-4.37%
CC(C)S(=O)(=O)NCC1CCCN(C(=O)c2cccnc2)C1 (configuration not stated),-0.834%,-4.9%
c1ccc(N2CCOC3(CCCN(c4nncs4)C3)C2)nc1 (configuration not stated),6.43%,1.67%
O=C(NCC1CC1)[C@H]1C[C@H]2OCC[C@H]2N(Cc2ccsc2)C1,4.96%,13.4%
CN(C)C(=O)CC1CC2(CCN(C(=O)N(C)C)CC2)Oc2ccccc21 (configuration not stated),1%,-12.4%
c1sc(C2CCCC2)nc1CN1CCn2c(nnc2C2CC2)C1,3.23%,27.9%
CN(CC1COc2ccccc2O1)C(=O)NCCCn1cncn1 (configuration not stated),1.57%,21.4%
CCCC(=O)N1CC[C@@H]2[C@H](CC1)N(Cc1cccnc1)CCS2(=O)=O,-0.493%,-7.37%
O=C(COCC1CC1)N1CCCC(n2cncn2)C1 (configuration not stated),-4.03%,18.2%
CN(CC(=O)N1CCCN(Cc2cscn2)CC1)c1cnccn1,-1.02%,-25.9%
C1CC(CN2CCO[C@H]3[C@H](OCC4CC4)CC[C@@H]32)CCO1,0.999%,-6.68%

Compound,Percent Effect [1],Percent Effect [2]
CC(C)c1cc(NCC(O)CO)n2nccc2n1 (configuration not stated),-1.68%,-0.898%
Cc1cc(C)n(CC2CCCN2CC(=O)NC2CCOCC2)n1 (configuration not stated),-3.04%,-26.7%
Cc1ccc(S(=O)(=O)N2CCOc3ccccc32)cc1C(N)=O,0.611%,-48.3%
O=C(c1ccnnc1)N1CCC2(CC1)CC(N1CCOCC1)C2,2.89%,-0.921%
C[S+]([O-])c1nncn1CC(=O)c1ccc(Cl)c(Cl)c1 (configuration not stated),1.03%,-25.1%
O=C(CN1CCCCCCC1=O)NCc1ccccn1,-0.137%,-35.3%
Cc1cccc(CN2CC3(CCNCC3)OCC2=O)n1,5.56%,5.99%
CCc1nccn1C1CCCN(C(=O)c2csc(COC)n2)C1 (configuration not stated),4.12%,-14.9%
COc1ccc(OC)c(-c2nc(CN(C)Cc3nncn3C)c(C)o2)c1,5.61%,-20.1%
CCOCC(=O)NC1(c2cccc(Br)c2)CC1,1.26%,-5.68%
CCc1nnc2n1CCN(C(=O)COCCc1ccccc1)C2,3.29%,24.8%
COc1ccc(CN2CCC(O)CC2)c(OC)c1,-2.06%,7.95%
CO[C@H]1CN(C(=O)c2ccc3oc(C)cc3c2)CC[C@@]12CCCO2,1.12%,7.39%
CCCc1cc(=O)n(CC(N)=O)c(-n2nc(C)cc2C)n1,3.6%,-3.82%
Cc1noc(Cl)c1CCC(=O)N1CCC(CC(N)=O)CC1,0.618%,17.9%
Cc1cnn(CCNCc2ccccc2OCc2cccnc2)c1,4.5%,-8.49%
O=C(CCNC(=O)C1CCCC1)NCc1ccccc1Cn1cncn1,2.64%,29.7%
c1cnnc(N2CCCC(NCc3nnc(-c4ccco4)o3)C2)c1 (configuration not stated),-0.7%,-79.7%
COc1ccc(CN(C)C(=O)CCC(=O)c2cccs2)c(OC)c1OC,1%,0.732%
Cc1noc(C(C)C)c1C(=O)N1CCCN(Cc2cscn2)CC1,-4.35%,-6.33%
Cc1noc(C2CCN(C(=O)CCNc3ncccn3)CC2)n1,0.856%,-36.4%
Cc1cn2nc(N3CCCC3Cn3nc(C)cc3C)sc2n1 (configuration not stated),-7.52%,-1.2%
CN(Cc1ccc(Cl)s1)C1CCCN(c2cccnn2)C1 (configuration not stated),2.31%,-15%
